Experimental data reported in PubChem BioAssay (NCI).
Compounds without any hit were thinned out: in the full panel of roughly 83,000, 20% have a hit.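 In brief: 96-well plates, 48 h treatment, single concentration, percent growth endpoint.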 Calls of active or inactive are those of the source. Rule for the calls: active = growth percent below 10; inactive = the rest.

Legend:
Assay in all cases: NCI-60 one-dose screen, 48 h (100 = growth as untreated, 0 = no growth, -100 = all killed)
Settings in all cases: 10 µM
[1] = system: NCI-H23 lung
[2] = system: NCI-H226 lung
[3] = system: HOP-62 NSCLC
[4] = system: NCI-H460 lung
[5] = system: HOP-92 NSCLC
[6] = system: NCI-H522 lung
[7] = system: A549/ATCC NSCLC
[8] = system: 786-0 renal
[9] = system: COLO 205 colon
[10] = system: DU-145 prostate
[11] = system: K-562 leukemia
[12] = system: MALME-3M melanoma
[13] = system: MDA-MB-231 breast
[14] = system: RXF 393 renal
[15] = system: SF-268 CNS
[16] = system: SF-295 CNS
[17] = system: SF-539 CNS
[18] = system: UACC-257 melanoma
[19] = system: M14 melanoma

Measured: growth

O=S(=O)(O)c1ccc(Cl)cc1
inactive: [1] 96% | [2] 97.3% | [3] 95.2% | [4] 103% | [5] 117% | [6] 94.6% | [7] 97% | [8] 111% | [9] 109% | [10] 101% | [11] 99.7% | [12] 98.2% | [13] 107% | [14] 123% | [15] 95.1% | [16] 109% | [17] 102% | [18] 99.2% | [19] 99.7%

Nc1ccc(/C=N/Nc2ccnc3c(O)cccc23)c2cccnc12
inactive: [1] 74.6% | [2] 84% | [3] 64.4% | [4] 25.9% | [5] 88.1% | [6] 41.3% | [7] 42.6% | [8] 50.7% | [9] 104% | [10] 37.4% | [12] 101% | [14] 55.8% | [15] 43.5% | [16] 84.8% | [17] 67.7% | [18] 105% | [19] 53.8%
active: [11] 0.593% | [13] 0.678%

COc1cc2cc(Oc3ccc(NC(=O)c4cc(C(F)(F)F)cc(C(F)(F)F)c4)cc3)c(C)nc2cc1OC
inactive: [1] 32.6% | [2] 53.6% | [3] 84.7% | [4] 26.9% | [6] 34% | [7] 30.7% | [8] 64.5% | [9] 51.7% | [10] 60.4% | [11] 23.3% | [12] 73.7% | [13] 59.2% | [14] 56.8% | [15] 74.7% | [17] 75.2% | [18] 60.4% | [19] 61.6%
active: [5] -6.21% | [16] 6.46%

COc1cc2cc(Oc3ccc(NC(=O)Nc4ccc(Cl)c(C(F)(F)F)c4)cc3)c(C)nc2cc1OC
active: [1] 3.46% | [2] 4.49% | [3] -50.9% | [4] -19.8% | [5] -22.3% | [6] -43.6% | [7] -17.2% | [8] -21.1% | [9] -49.5% | [11] -9.54% | [12] -23% | [13] -50.6% | [14] -33.4% | [15] -10.2% | [16] -70.9% | [17] -36.2% | [18] -12.5% | [19] -73.6%
inactive: [10] 12.7%

Clc1ccc(/C=C2\CCCC3C2=Nc2ccccc2NC3c2ccc(Cl)cc2)cc1 (centres undefined)
inactive: [1] 83.3% | [2] 100% | [3] 122% | [4] 94.3% | [5] 60.6% | [6] 20% | [7] 78.5% | [8] 114% | [9] 68.2% | [10] 89.2% | [11] 47.2% | [12] 89.7% | [13] 97.6% | [14] 65.3% | [15] 80% | [16] 83.3% | [17] 92.3% | [18] 79.9% | [19] 29.1%

Oc1ccc(-c2[nH]c3ccccc3c2-c2nc3ccccc3o2)cc1
inactive: [1] 77.8% | [2] 78.5% | [3] 67.9% | [4] 86.6% | [5] 67.8% | [6] 60.9% | [7] 58% | [8] 75% | [9] 59.1% | [10] 78.6% | [11] 19.2% | [12] 65% | [13] 48.7% | [14] 91.6% | [15] 69.8% | [16] 72.1% | [17] 82.7% | [18] 112% | [19] 25.1%

C=CCN(CC=C)C(=O)[C@H](CC)[C@@H]1CC[C@@H](C)[C@@H]([C@H](C)[C@@H](O)[C@@H](C)C(=O)[C@H](CC)C2O[C@]3(C=C[C@@H](O)[C@]4(CC[C@@](C)([C@H]5CC[C@](O)(CC)[C@H](C)O5)O4)O3)[C@H](C)C[C@@H]2C)O1 (some centres undefined)
active: [1] 6.23% | [2] -0.687% | [4] 3.23% | [5] -23.9% | [6] -2.7% | [9] -62.4% | [12] -22.4% | [13] -36.3% | [14] -1.56% | [16] -16% | [18] 7.88%
inactive: [3] 12% | [7] 11.5% | [8] 20% | [10] 53.7% | [11] 14.3% | [15] 41.7% | [17] 29.1% | [19] 17.9%

COc1ccc(/C(C#N)=C/c2ccccc2OC)cc1
inactive: [1] 41.7% | [2] 64.8% | [3] 44.7% | [4] 20.9% | [5] 74.4% | [7] 36.2% | [8] 52.4% | [9] 14.2% | [10] 68.1% | [11] 21% | [12] 19.9% | [13] 56.2% | [14] 25.5% | [15] 60.7% | [16] 22.9% | [17] 42.2% | [18] 47.8% | [19] 20.7%
active: [6] 5.02%

COc1cc(/C=C/c2cc(/C=C/c3ccc(O)c(OC)c3)n(C(=O)Nc3ccccc3Cl)n2)ccc1O
active: [1] -25.8% | [2] -3.72% | [3] 8.39% | [4] 7.39% | [5] -14.4% | [6] -18.7% | [7] 8.75% | [8] -14.8% | [9] -73.5% | [10] 1.28% | [11] 2.27% | [12] 8.27% | [14] -50.3% | [15] -6.38% | [16] 2.83% | [17] 4.06% | [18] 1.28% | [19] 0.265%
inactive: [13] 17.7%

O=C(CC(CC(=O)c1ccccc1)c1ccccc1O)c1ccccc1
inactive: [1] 92.8% | [2] 87.8% | [3] 85.8% | [4] 93% | [5] 88.9% | [6] 89.3% | [7] 93% | [8] 96.5% | [9] 106% | [10] 103% | [11] 89.4% | [12] 91.8% | [13] 90.4% | [14] 107% | [15] 89.8% | [16] 99.9% | [17] 99.1% | [18] 98.4% | [19] 92.8%

O=C(O)COc1c(Cl)cc([N+](=O)[O-])cc1Cl
inactive: [1] 99% | [2] 96.4% | [3] 88.8% | [4] 109% | [5] 78.5% | [6] 76.8% | [7] 81.7% | [8] 88.6% | [9] 102% | [10] 111% | [11] 92.2% | [12] 97.1% | [13] 117% | [14] 102% | [15] 96.5% | [16] 100% | [17] 99.5% | [18] 79.7% | [19] 88.7%

C=CCn1c(SCC(=O)Nc2ccc(C(=O)/C=C/c3ccc(OC)cc3)cc2)nnc1-c1ccc(OC)c(OC)c1
inactive: [1] 89.3% | [2] 82.7% | [3] 92.6% | [4] 91.7% | [5] 83.2% | [6] 65.6% | [7] 85.8% | [8] 79.9% | [9] 114% | [10] 97.7% | [11] 63.6% | [12] 110% | [13] 72.3% | [14] 84.7% | [15] 84.1% | [16] 93.5% | [17] 102% | [18] 84.6% | [19] 89.6%

Cc1c(O)c(=O)ccn1C1CCC(CC2CCC(n3ccc(=O)c(O)c3C)CC2)CC1 (centres undefined)
inactive: [1] 39.5% | [2] 42.1% | [3] 36.2% | [4] 12.5% | [5] 51.8% | [6] 31.3% | [7] 46.4% | [8] 46.5% | [9] 23.5% | [10] 39.6% | [11] 18.3% | [12] 63.8% | [13] 43.4% | [14] 44.1% | [15] 30.1% | [16] 54.9% | [17] 11.9% | [18] 45.5% | [19] 47.2%

CCOC(=O)c1cc(C(=O)c2cc(OC)c(OC)c(OC)c2)n2ncc3ccccc3c12
inactive: [1] 82.5% | [2] 95.1% | [3] 89.5% | [4] 51.3% | [5] 81.6% | [6] 39.6% | [7] 54.8% | [8] 94.5% | [9] 60.4% | [10] 83.6% | [11] 23% | [12] 70.5% | [13] 98.7% | [14] 88.3% | [15] 84% | [16] 72.5% | [17] 86.7% | [18] 57.1% | [19] 50.2%

O=C1/C=C/[C@@H](O)[C@@H]2C[C@@H](O)C[C@H]2/C=C/CCC[C@H](C(F)(F)F)O1
active: [1] -30.8% | [2] -46.7% | [5] -2.27% | [6] -27.6% | [8] -11.6% | [9] -44.6% | [12] -10.9% | [13] -31.8% | [14] -28.8% | [18] 6%
inactive: [3] 33% | [4] 59.2% | [7] 33.4% | [10] 28.2% | [11] 20.7% | [15] 17.9% | [16] 78% | [17] 21.4% | [19] 13.4%

OCC1OC2C(NC(=S)N2c2ccccc2)C(O)C1O (centres undefined)
inactive: [1] 102% | [2] 95.5% | [3] 101% | [4] 105% | [5] 90.5% | [6] 104% | [7] 93.9% | [8] 110% | [9] 105% | [10] 107% | [11] 108% | [12] 131% | [13] 99.8% | [14] 108% | [15] 96.8% | [16] 99.8% | [17] 102% | [18] 102% | [19] 120%
